# Assay outcomes: PubChem, National Center for Advancing Translational Sciences (NCATS)
# Rows were chosen to be rich in hits. Some 7.2% of all compounds tested hit in one or more screens of this group.
# Tau filament bind = binders of human tau filaments. P10636. recombinant tau filaments, thioflavin S fluorescence, 15 h; filaments grown with octadecylsulfate alongside compound. Potency, µM (highest dose often 57.1 µM), for inactives: at the highest dose activity change, negative = inhibition. actives 2% (n = 71,000);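 note: % is set by controls: 0 for no effect and ±100 for the full control effect; actives lower thioflavin S fluorescence by blocking filaments or displacing dye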
#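 Recombinant tau protein (human, 1 uM final) plus 30 uM ODS in HEPES pH 7.4 with NaCl, DTT and thioflavine S. Compound present from the start; fluorescence at 510 nm after 15 h, 37 C.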
# Luciferase inh = blocks Photinus pyralis firefly luciferase activity; purified firefly luciferase, luminescence, 8 min; Potency, µM (highest dose often 57.1 µM), for the others: at the top dose activity change, negative = inhibition, actives largely listed as inhibitors; actives 2.2% (n = 72,000); AID 411; note: % is set by controls: 0 for no effect and ±100 for the full control effect; nearly all actives have a fitted effect of over 40% in size
#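 Here, luciferase activity is measured as luminescence following an 8 min room-temperature reaction at 10 uM ATP, pH 7.2. Every library sample is titrated.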
# Bst PK mod = alters activity of Bacillus stearothermophilus pyruvate kinase; purified pyruvate kinase, luminescence ATP production; ribose 5-phosphate activator present at AC10; Potency, µM; actives 1.2% (n = 51,000); in the data active = potency below about 11 µM; inconclusive = mostly about 12 µM to 25 µM;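 the screen sought inhibitors and activators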;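 note: scaled between full activation by ribose 5 phosphate and full inhibition by luteolin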
# ERK AVP inh = blocks ERK signaling stimulated by vasopressin. HEK293-V1b, vasopressin-stimulated pERK AlphaScreen. Potency, µM (titrated, usually from 57.5 µM), without a hit: top-dose activity, negative = inhibition, actives largely listed as inhibitors. actives 0.99% (n = 72,000). AID 995; note: % is set by controls: 0 for no effect and ±100 for the full control effect; nearly all actives have a fitted effect of over 55% in size
#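 V1b-HEK293 cells; cpd 30 min 37C; 25 nM vasopressin 5 min; lyse 10 min; AlphaScreen beads 5 hr RT. Normalized to DMSO basal and 25 nM vasopressin; AC50 by Hill fit.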
# TSHR agonist = activates the human thyroid stimulating hormone receptor; P16473; HEK293-CNG-TSHR cells (CNG channel as cAMP sensor), membrane potential dye, cAMP; Potency, µM (doses to about 57.1 µM), for inactives: at the highest dose activation, most hits filed as activators; actives 0.48% (n = 73,000); AID 926; active = well fitted activation curve with a large enough effect in the main read-out, with a control signal flat, not every such curve was filed as active; inconclusive = small, poorly fitted or top-dose-only effect, or a change in a side signal; inactive = no such curve, though single readings can be large or run the other way; % of control where 0% means no effect;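 note: the control signal comes from parental cells without the receptor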
# Target sequence (P16473 whole entry, looked up): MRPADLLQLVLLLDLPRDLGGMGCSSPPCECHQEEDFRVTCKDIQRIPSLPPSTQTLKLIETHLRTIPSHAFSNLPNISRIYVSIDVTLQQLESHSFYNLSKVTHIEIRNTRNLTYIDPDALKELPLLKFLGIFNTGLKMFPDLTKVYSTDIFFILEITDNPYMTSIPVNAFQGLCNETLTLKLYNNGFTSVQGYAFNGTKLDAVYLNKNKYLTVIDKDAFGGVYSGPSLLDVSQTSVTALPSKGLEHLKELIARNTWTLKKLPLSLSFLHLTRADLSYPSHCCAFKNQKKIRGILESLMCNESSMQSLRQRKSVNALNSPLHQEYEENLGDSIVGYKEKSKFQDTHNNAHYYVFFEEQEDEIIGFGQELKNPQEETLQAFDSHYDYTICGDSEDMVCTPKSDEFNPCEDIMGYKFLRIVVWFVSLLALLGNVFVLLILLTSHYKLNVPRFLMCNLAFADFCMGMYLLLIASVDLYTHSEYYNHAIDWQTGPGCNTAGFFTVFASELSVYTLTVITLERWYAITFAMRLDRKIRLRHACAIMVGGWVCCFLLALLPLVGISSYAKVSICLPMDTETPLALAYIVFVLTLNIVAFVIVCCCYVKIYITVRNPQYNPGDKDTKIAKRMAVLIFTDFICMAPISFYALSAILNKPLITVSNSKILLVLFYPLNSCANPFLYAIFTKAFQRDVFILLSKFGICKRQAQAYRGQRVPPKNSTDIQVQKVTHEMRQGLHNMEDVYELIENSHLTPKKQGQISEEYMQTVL
#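 HEK 293 cells stably expressing TSHR and a modified CNG channel, with CNG-only parental cells as counterscreen, were preloaded 60 min at room temperature with membrane potential dye containing 100 uM RO 20-1724. Compound exposure was 30 min, and depolarization was read as fluorescence at 590 nm.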
# HEK293 cAMP ctrl = parental HEK293 cAMP activation (counter-screen); actives 2.5% (n = 73,000); parental HEK293 CNG cAMP sensor, membrane potential fluorescence; Potency, µM (series often up to 57.1 µM), without a hit: at the highest dose activation, hits mostly activators; note: % of control where 0% means no effect; nearly all actives have a fitted effect of over 55% in size
#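 Parental HEK 293 cells stably expressing a cAMP-gated CNG channel were loaded with membrane potential dye containing 100 uM RO 20-1724 for 60 min. Compound added for 30 min; depolarization read as fluorescence intensity at 590 nm.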
# * = called active by the depositor; i = inactive; ? = inconclusive; / = not tested or not shown; [ ] = remark or other dose. Unless noted, calls come from the whole dose curve; as a rule, active = well fitted curve in the direction sought with a large enough effect; inconclusive = small, poorly fitted or top-dose-only effect, or another doubt; inactive = no such curve, though single readings can be large; an effect the other way counts as inactive or inconclusive. Potency is the fitted concentration of half-maximal effect.
SMILES,Tau filament bind,Luciferase inh,Bst PK mod,ERK AVP inh,TSHR agonist,HEK293 cAMP ctrl
CCCOc1ccc(-c2nnc(-c3ccncc3)o2)cc1,-6%,-4%,1.6*,-12%,7%,15%
O=C(CSc1nnc(-c2ccccn2)n1Cc1ccco1)c1ccc(Cl)cc1,3%,1%,/,6%,?,25µM*
O=S(=O)(O)c1ccc2cc(N=Nc3cc(S(=O)(=O)O)c4cccnc4c3O)ccc2c1,7%[11.4 µM],-1%[11.4 µM],/,-1%[11.5 µM],-3%[11.4 µM],2%[11.4 µM]
CCNc1ncc2nc(-c3ccccc3)c(=O)n(-c3ccc(OC)cc3)c2n1,229%,1%[11.4 µM],/,13%,?,?
O=C(CN(CCc1ccccc1)C(=O)Cn1nnc(-c2cccs2)n1)NCc1ccco1,0%,0%,>57,9%,?,25µM*
CC(=O)N(CCP(=O)(c1ccccc1)c1ccccc1)Cc1ccco1,-16%,-1%,/,?,?,32µM*
Cc1nc2cnc(N3CCNCC3)nc2n(-c2ccccc2)c1=O,-2%,0%[11.4 µM],/,6%,-1%,11%
O=c1cc(O)cc(/C=C\c2ccc(O)c(O)c2)o1,1%,-22%,/,?,?,?
Brc1ccccc1-c1nc(-c2ccccc2)no1,-7%[11.4 µM],3.2µM*,/,38%,18%[11.4 µM],28%[11.4 µM]
Brc1ccc(C2Nc3cccc4cccc(c34)N2)o1,10µM*,-17%,/,?,-17%,-4%
COc1cc(NC(=O)c2cc3sccc3n2C)cc(OC)c1,10%,13µM*,4*,-11%,?,?
CCCC(=O)Nc1ccc(NC(=O)c2ccccc2OC)cn1,-5%,-2%,>57,12%,7%,0%
C/C=C/OC(=O)NC(c1ccccc1)[C@]1(C(C)=O)CCOC1=O (stereo not given in full),/,/,/,18%[11.5 µM],?,?
COC(=O)c1ccc(CSc2nc3ccccc3o2)cc1,34%,16µM*,i,73%,/,19%
O=C(CSc1nnnn1Cc1ccccc1)Nc1ccc2c(c1)OCO2,-7%,-1%,>57,-3%,-2%,18%
COC(=O)N1CCC2(CCCN(C(=O)Nc3cccc(F)c3)C2)CC1,-3%,1%[11.4 µM],/,28%,1%,-4%
O=C(c1ccccc1)N1CCN(Cc2ccccc2Br)CC1,2%,0%,>57,-8%,-9%,-3%
Cc1csc(NC(=O)c2cc3c(s2)CCC3)n1,9%,2.5µM*,?,-7%,10%,1%
N#Cc1ccc(CN2CC3(CCN(C(=O)c4cnccn4)CC3)C2)cc1,-12%,-7%[11.4 µM],/,-1%,-1%,-4%
Cc1ccc(C)c2[nH]c(=O)c(CN(CC3CCCO3)C(=O)NC3CCCCC3)cc12 (stereo not given),1%,0%,>57,-3%,?,4µM*
C[N+](C)(C)CC[N+]1(C)Cc2c(Cl)c(Cl)c(Cl)c(Cl)c2C1,189%,4%,/,9%,2%,0%
S=C(c1ccc(N2CCCC2)cc1)N1CCCCC1,32µM*,-4%,>57,-24%,-15%,-6%
COc1ccccc1CNc1ncncc1-c1ccccc1CN(C)C,1%,0%[2.29 µM],/,-2%,9%,16%
COC(=O)c1ccccc1NC(=O)CNc1cc(Cl)ccc1N1CCOCC1,16µM*,-1%,>57,61%,?,?
C=CCn1c(/N=C/c2ccc(N(C)C)cc2)nc2ccccc21,-1%,4µM*,1.4*,6%,-21%,-13%
SMILES,Tau filament bind,Luciferase inh,Bst PK mod,ERK AVP inh,TSHR agonist,HEK293 cAMP ctrl
Clc1ccc([C@@H](c2ccccc2Cl)C(Cl)Cl)cc1,5%,-5%,/,/,20µM*,12%
CN(C)c1ccc(C=Nc2ccc(N(C)C)cc2)cc1,/,/,/,/,3%,-9%
CCOC(=O)c1ccc(Oc2cc(C)nc(SC)n2)cc1,11%[11.4 µM],2%,/,9%,?,3.2µM*
COc1ccc2[nH]cc(CCNc3ncncc3-c3c(C)noc3C)c2c1,-4%,1%[2.29 µM],/,-26%,7%,20%
CCc1ccc2nc(NC3=NCN(CCCN4CCOCC4)CN3)nc(C)c2c1,28%,-1%,/,-11%,-3%,12%
c1ccc2c(c1)Cc1cc(CN3CCOCC3)ccc1-2,2%,13µM*,/,?,/,28%
CN[C@H]1[C@@H](O)[C@@H](NC)[C@@H]2O[C@@]3(O)C(=O)C[C@@H](C)O[C@H]3O[C@H]2[C@H]1O,9%[25.6 µM],2%[25.5 µM],/,18%[25.7 µM],-3%[25.6 µM],-4%[25.6 µM]
CCCCCC[C@@H]([C@H](C)O)n1cnc2c(N)ncnc21,-5%,5%,/,-3%,?,32µM*
